Reference: the supplement of paper PMC10849652
The full data set covers some 8,800 targets. This sample favours those with a hit. About 0.5% of all pairs of compound and target were hits. Unmarked numbers belong to inactive results.

Assays:
Assay in all cases: log2 fold change, soluble protein after heating vs DMSO (PISA); higher = thermal stabilisation; K562 lysate, 10 uM; active = over 0.2 and 3.5 SD of the protein, either way, in both replicates (recomputed)
ibrutinib = compound: C=CC(=O)N1CCC[C@@H](n2nc(-c3ccc(Oc4ccccc4)cc3)c3c(N)ncnc32)C1 [ibrutinib]
Outline: (§1)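 Pellets of K562 cells were dounce-homogenised in PBS pH 7.4 with 1 mM MgCl2, and the crude extract was held at 1 mg/mL protein for a 30 min treatment with 10 μM compound. Aliquots were heated for 3 min over 48°C-58°C and pooled before NP-40 was added to 0.5% at 4°C. The supernatant from 21,000xg for 90 min was quantified by TMTpro 16plex LC-MS/MS with channel sums equalised. Values are reported from duplicates as log-two fold change in thermal stability relative to solvent controls.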

[1] = compound: CC(=O)c1cnc2ccc(-c3cc(Cl)c(O)c(Cl)c3)nc2c1N[C@H]1CC[C@H](CN(C)C)CC1
Outline: as §1

ralimetinib = compound: CC(C)(C)Cn1c(N)nc2ccc(-c3[nH]c(C(C)(C)C)nc3-c3ccc(F)cc3)nc21 [ralimetinib]
Outline: as §1

[2] = compound: CC(C)(O)CC(=O)NCCn1ccc2ncnc(Nc3ccc(Oc4cccc(C(F)(F)F)c4)c(Cl)c3)c21
Outline: as §1

[3] = compound: CC(C)C1=C2N=C(C=C(N2N=C1)NCC3=CC=CC=C3)NCCCCCCN
Outline: as §1

[4] = compound: CC1=C(C(CC(=O)N1)C2=CC=C(C=C2)C(F)(F)F)C(=O)NC3=C(C=C4C(=C3)C=NN4)F
Outline: as §1

[5] = compound: CC1=C(C2=C(C=C1)C(=O)C3=CC=CC=C3N2CCCN)C
Outline: as §1

[6] = compound: CC1=C(C=C(C=C1)NC(=O)C2=CC(=CC=C2)C(C)(C)C#N)NC3=CC4=C(C=C3)N=CN(C4=O)C
Outline: as §1

[7] = compound: CC1=C(C=C(C=C1)NC(=O)C2=CC(=CC=C2)N(C)C)NC(=O)C3=CC=C(C=C3)O
Outline: as §1

[8] = compound: CC1=CC=C(C=C1)SC2=C3C=C(SC3=CN=C2)C(=O)N
Outline: as §1

vemurafenib = compound: CCCS(=O)(=O)Nc1ccc(F)c(C(=O)c2c[nH]c3ncc(-c4ccc(Cl)cc4)cc23)c1F [vemurafenib]
Outline: as §1

[9] = compound: CCCS(=O)(=O)Nc1ccc(F)c(C(=O)c2c[nH]c3ncc(Cl)cc23)c1F
Outline: as §1

barasertib = compound: CCN(CCCOc1ccc2c(Nc3cc(CC(=O)Nc4cccc(F)c4)[nH]n3)ncnc2c1)CCOP(=O)(O)O [barasertib]
Outline: as §1

[10] = compound: CC[C@@H]1C(=O)N(C)c2cnc(Nc3ccc(C(=O)NC4CCN(C)CC4)cc3OC)nc2N1C1CCCC1
Outline: as §1

volasertib = compound: CC[C@@H]1C(=O)N(C)c2cnc(Nc3ccc(C(=O)N[C@H]4CC[C@H](N5CCN(CC6CC6)CC5)CC4)cc3OC)nc2N1C(C)C [volasertib]
Outline: as §1

[11] = compound: CCn1c(C(=O)N(C2CC2)C2CC2)cc2c3c(ncn3C)c(Nc3cc(C)n(C)n3)nc21
Outline: as §1

[12] = compound: CCn1cc(-c2ccnc3[nH]c(-c4cccc(CN(C)C)c4)cc23)c(-c2ccc(NC(=O)N(C)C)cc2)n1
Outline: as §1

[13] = compound: CN1CCC(CNc2ccc3ncc(-c4cccc(OC(F)(F)F)c4)n3n2)CC1
Outline: as §1

saracatinib = compound: CN1CCN(CCOc2cc(OC3CCOCC3)c3c(Nc4c(Cl)ccc5c4OCO5)ncnc3c2)CC1 [saracatinib]
Outline: as §1

sotrastaurin = compound: CN1CCN(c2nc(C3=C(c4c[nH]c5ccccc45)C(=O)NC3=O)c3ccccc3n2)CC1 [sotrastaurin]
Outline: as §1

Chain of UniProt Q9NRP7 (Q9NRP7 whole entry, looked up): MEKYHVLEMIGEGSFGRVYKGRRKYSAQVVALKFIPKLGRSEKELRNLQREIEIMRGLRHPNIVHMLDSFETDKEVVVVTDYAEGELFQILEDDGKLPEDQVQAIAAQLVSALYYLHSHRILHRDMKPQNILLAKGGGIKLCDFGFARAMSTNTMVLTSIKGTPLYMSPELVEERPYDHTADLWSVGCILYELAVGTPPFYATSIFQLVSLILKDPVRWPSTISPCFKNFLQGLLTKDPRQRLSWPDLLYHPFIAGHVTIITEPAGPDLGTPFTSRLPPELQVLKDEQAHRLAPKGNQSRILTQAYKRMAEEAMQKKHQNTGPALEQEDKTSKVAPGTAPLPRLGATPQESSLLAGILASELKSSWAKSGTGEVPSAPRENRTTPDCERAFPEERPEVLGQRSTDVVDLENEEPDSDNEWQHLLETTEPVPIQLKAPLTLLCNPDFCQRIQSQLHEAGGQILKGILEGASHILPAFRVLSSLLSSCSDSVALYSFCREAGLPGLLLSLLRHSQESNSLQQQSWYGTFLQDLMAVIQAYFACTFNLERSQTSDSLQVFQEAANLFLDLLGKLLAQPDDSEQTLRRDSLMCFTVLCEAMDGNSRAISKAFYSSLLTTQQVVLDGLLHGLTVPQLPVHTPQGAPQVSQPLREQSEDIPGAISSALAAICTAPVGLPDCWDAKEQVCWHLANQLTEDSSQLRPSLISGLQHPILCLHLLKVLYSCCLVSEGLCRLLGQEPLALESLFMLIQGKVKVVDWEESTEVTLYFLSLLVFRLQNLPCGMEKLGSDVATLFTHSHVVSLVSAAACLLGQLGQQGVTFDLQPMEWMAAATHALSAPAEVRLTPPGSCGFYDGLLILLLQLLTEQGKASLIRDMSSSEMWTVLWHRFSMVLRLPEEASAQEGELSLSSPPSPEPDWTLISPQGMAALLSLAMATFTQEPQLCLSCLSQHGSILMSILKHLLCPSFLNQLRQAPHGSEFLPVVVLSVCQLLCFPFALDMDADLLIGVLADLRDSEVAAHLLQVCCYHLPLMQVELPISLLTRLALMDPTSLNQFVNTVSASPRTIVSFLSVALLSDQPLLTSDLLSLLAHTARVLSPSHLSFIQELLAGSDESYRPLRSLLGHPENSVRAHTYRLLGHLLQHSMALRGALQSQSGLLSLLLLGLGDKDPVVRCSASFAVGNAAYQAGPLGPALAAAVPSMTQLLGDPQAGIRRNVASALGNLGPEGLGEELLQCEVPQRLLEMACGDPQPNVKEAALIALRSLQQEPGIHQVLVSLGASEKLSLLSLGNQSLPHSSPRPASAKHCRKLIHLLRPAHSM
Chain of UniProt Q99961 (Q99961 whole entry, looked up): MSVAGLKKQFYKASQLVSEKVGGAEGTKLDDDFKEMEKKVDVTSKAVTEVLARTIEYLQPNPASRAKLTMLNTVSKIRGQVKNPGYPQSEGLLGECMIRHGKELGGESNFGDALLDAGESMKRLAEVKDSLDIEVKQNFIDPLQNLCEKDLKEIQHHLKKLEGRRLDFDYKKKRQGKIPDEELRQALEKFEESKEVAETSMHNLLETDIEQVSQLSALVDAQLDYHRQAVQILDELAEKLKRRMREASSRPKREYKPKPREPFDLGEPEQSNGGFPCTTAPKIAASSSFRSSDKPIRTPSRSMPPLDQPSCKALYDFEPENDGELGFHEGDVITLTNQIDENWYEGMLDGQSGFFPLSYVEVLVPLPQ
Chain of UniProt Q15022 (Q15022 whole entry, looked up): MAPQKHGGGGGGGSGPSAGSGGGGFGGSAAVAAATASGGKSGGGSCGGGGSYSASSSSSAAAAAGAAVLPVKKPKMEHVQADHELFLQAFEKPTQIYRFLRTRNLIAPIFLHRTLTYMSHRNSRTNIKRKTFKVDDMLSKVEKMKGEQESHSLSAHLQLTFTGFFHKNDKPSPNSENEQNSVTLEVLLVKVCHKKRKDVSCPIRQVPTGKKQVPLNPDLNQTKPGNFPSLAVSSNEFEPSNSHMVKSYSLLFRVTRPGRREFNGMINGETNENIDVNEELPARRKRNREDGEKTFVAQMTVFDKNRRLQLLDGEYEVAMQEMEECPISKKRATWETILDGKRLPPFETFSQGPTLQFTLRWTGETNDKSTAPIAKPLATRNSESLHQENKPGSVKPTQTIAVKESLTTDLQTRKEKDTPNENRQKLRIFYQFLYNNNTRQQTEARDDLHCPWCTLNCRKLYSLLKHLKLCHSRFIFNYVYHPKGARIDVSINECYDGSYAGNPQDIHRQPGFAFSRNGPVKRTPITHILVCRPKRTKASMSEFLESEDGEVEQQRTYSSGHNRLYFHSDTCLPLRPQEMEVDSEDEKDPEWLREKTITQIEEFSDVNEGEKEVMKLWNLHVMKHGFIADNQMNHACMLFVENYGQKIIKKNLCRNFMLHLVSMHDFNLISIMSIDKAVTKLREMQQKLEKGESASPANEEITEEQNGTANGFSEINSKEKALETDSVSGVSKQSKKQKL
Chain of UniProt Q7KZF4 (Q7KZF4 whole entry, looked up): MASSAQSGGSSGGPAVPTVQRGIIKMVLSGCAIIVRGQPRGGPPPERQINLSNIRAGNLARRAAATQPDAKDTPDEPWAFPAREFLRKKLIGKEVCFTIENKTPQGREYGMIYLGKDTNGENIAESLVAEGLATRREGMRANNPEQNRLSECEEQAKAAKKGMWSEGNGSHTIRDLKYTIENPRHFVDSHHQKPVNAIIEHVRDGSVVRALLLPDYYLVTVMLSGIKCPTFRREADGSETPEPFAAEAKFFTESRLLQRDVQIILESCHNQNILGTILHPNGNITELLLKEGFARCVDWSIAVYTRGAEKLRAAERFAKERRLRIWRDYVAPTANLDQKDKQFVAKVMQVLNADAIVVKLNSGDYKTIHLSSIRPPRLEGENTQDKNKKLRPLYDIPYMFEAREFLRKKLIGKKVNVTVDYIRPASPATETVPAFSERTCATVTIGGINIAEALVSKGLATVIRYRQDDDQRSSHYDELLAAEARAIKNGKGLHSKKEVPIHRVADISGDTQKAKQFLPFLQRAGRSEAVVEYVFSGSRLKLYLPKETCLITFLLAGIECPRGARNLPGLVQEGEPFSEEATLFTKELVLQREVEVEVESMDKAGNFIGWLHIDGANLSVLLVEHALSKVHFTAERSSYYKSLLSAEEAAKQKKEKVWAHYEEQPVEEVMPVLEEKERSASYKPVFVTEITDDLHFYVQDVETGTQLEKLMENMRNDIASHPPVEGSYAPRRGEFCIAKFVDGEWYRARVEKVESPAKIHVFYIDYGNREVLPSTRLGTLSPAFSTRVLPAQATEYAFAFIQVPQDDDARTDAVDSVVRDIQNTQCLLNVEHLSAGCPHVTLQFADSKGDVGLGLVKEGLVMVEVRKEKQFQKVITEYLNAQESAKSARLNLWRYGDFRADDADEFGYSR
Chain of UniProt Q8TBC3 (Q8TBC3 whole entry, looked up): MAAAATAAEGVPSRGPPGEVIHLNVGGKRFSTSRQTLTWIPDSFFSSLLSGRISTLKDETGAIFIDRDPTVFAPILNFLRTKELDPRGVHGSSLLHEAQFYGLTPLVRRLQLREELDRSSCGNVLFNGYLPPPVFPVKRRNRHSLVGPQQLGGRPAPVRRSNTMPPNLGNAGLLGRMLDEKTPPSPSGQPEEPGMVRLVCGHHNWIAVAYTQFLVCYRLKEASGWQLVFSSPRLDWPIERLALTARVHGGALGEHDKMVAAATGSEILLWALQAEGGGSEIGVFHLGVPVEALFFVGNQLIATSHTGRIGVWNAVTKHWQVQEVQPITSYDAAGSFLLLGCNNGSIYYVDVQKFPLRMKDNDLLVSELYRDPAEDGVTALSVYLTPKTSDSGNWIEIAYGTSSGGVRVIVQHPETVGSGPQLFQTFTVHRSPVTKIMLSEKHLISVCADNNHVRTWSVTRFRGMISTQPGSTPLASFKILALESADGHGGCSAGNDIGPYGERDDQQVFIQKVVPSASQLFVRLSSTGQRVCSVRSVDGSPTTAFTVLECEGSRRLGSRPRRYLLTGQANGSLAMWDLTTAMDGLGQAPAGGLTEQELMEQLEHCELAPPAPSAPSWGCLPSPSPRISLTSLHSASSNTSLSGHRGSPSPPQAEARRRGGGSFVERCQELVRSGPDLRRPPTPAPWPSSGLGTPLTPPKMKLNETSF
Chain of UniProt Q15796 (Q15796 whole entry, looked up): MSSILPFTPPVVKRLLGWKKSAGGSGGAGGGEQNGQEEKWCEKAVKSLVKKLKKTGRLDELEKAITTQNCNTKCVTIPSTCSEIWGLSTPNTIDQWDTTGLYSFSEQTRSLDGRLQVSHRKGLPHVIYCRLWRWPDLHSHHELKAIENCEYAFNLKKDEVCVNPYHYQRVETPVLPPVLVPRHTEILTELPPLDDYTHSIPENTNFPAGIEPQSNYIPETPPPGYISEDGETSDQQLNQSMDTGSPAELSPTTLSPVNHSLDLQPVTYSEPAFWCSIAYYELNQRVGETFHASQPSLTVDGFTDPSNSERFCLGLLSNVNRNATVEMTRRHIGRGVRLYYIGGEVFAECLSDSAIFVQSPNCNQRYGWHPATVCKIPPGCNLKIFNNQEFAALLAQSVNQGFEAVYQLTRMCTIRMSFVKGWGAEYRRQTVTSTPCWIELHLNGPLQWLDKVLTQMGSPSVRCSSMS
Chain of UniProt P35610 (P35610 whole entry, looked up): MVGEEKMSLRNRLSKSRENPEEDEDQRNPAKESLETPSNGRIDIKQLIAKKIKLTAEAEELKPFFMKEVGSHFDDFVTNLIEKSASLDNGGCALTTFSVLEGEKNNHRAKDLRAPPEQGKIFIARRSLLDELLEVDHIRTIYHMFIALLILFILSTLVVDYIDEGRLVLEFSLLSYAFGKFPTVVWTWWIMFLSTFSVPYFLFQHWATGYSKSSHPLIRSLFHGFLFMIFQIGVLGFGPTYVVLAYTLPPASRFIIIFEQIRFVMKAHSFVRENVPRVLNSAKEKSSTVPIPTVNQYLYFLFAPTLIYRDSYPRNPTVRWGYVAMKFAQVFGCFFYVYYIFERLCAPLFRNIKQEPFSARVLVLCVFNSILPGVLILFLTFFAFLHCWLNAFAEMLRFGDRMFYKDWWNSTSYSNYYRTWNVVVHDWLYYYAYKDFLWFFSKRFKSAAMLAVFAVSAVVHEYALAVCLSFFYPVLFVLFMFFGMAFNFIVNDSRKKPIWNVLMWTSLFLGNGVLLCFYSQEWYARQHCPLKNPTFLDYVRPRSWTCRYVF

| Target | log2 fold change (ibrutinib) | log2 fold change [1] | log2 fold change (ralimetinib) | log2 fold change [2] | log2 fold change [3] | log2 fold change [4] | log2 fold change [5] | log2 fold change [6] | log2 fold change [7] | log2 fold change [8] | log2 fold change (vemurafenib) | log2 fold change [9] | log2 fold change (barasertib) | log2 fold change [10] | log2 fold change (volasertib) | log2 fold change [11] | log2 fold change [12] | log2 fold change [13] | log2 fold change (saracatinib) | log2 fold change (sotrastaurin) |
| --- | --- | --- | --- | --- | --- | --- | --- | --- | --- | --- | --- | --- | --- | --- | --- | --- | --- | --- | --- | --- |
| SUZ12 (UniProt Q15022) | -0.043 | 0.013 | 0.003 | -0.036 | 0.007 | -0.023 | -0.09 | 0.289 (active) | 0.048 | -0.01 | 0.012 | 0.022 | -0.012 | 0.024 | -0.001 | 0.012 | -0.026 | -0.002 | -0.019 | 0 |
| SSU72 (UniProt Q9NP77) | 0.075 | 0.031 | 0.026 | -0.002 | 0.038 | -0.018 | 0.025 | 0.001 | 0.015 | 0.03 | -0.018 | 0.001 | 0.018 | -0.064 | -0.045 | -0.049 | -0.325 (active) | 0.171 | -0.001 | 0.018 |
| SMAD2 (UniProt Q15796) | 0.041 | -0.014 | 0.025 | 0.012 | 0.005 | -0.061 | -0.014 | 0.054 | 0.029 | 0.017 | -0.027 | 0.074 | 0.03 | -0.031 | -0.006 | -0.027 | 0.025 | -0.003 | 0.017 | -0.002 |
| SYF2 (UniProt O95926) | 0.094 | 0.023 | -0.019 | 0.001 | -0.02 | -0.027 | -0.122 | 0.037 | 0.066 | -0.061 | -0.012 | -0.042 | -0.039 | 0.096 | 0.038 | -0.044 | -0.043 | 0.028 | 0.015 | -0.008 |
| SHKBP1 (UniProt Q8TBC3) | 0.064 | -0.02 | 0.063 | 0.006 | 0.067 | -0.005 | -0.051 | 0.038 | 0.052 | 0.004 | 0.079 | -0.017 | 0.03 | -0.038 | 0.033 | -0.058 | -0.093 | 0.103 | 0.013 | 0.017 |
| SND1 (UniProt Q7KZF4) | 0.012 | 0.004 | 0.03 | 0.044 | 0.027 | 0.024 | 0.015 | 0.003 | 0.038 | 0.024 | 0.024 | 0.017 | 0.021 | -0.099 | -0.084 | 0.037 | 0.058 | -0.078 | 0.014 | 0.031 |
| SYNE2 isoform 2 (UniProt Q8WXH0) | 0 | -0.003 | 0.018 | -0.076 | -0.106 | -0.153 | -0.047 | 0.04 | -0.005 | 0.006 | 0.009 | 0.005 | 0.085 | 0.004 | 0.065 | -0.042 | -0.966 (active) | 0.371 | -0.054 | 0.035 |
| SOAT1 (UniProt P35610) | 0.043 | 0.017 | 0.151 | -0.107 | -0.055 | -0.046 | -0.022 | 0.1 | -0.012 | 0.019 | 0.047 | 0.055 | 0.008 | -0.003 | -0.009 | -0.061 | -0.063 | -0.062 | 0.016 | 0.019 |
| STIM1 (UniProt Q13586) | 0.033 | 0.043 | 0.023 | -0.021 | 0.027 | 0.003 | 0.023 | 0.001 | 0.008 | 0.027 | 0.003 | 0.012 | 0.036 | -0.076 | 0.006 | 0.048 | 0.259 | -0.205 | 0.003 | -0.01 |
| SLC27A2 (UniProt O14975) | 0.243 | -0.024 | -0.013 | 0.245 | 0.11 | -0.041 | -0.035 | 0.069 | -0.089 | 0.031 | 0.089 | 0.009 | 0.029 | -0.033 | -0.084 | -0.063 | -0.024 | 0.082 | -0.021 | 0.159 |
| SH3GL1 (UniProt Q99961) | -0.004 | 0 | 0.031 | 0.006 | -0.015 | -0.03 | 0.017 | 0.025 | 0.006 | -0.012 | -0.002 | -0.01 | -0.019 | 0.044 | -0.004 | 0.018 | 0.044 | -0.022 | 0.011 | -0.03 |
| STAT2 (UniProt P52630) | 0.007 | 0.007 | 0.04 | -0.026 | -0.003 | 0.009 | -0.002 | -0.059 | 0.003 | 0.004 | 0.04 | 0.026 | -0.021 | -0.03 | -0.047 | 0.033 | -0.011 | -0.164 | -0.009 | 0.029 |
| STK36 (UniProt Q9NRP7) | 0.019 | -0.182 | -0.087 | -0.416 | 0.071 | -0.058 | -0.176 | 0.408 | -0.004 | -0.097 | 0.188 | 0.038 | -0.073 | 0.302 | 0.01 | -0.445 | -0.532 | 0.442 | 0.077 | -0.072 |
| SMG5 (UniProt Q9UPR3) | -0.041 | 0.048 | 0.021 | -0.032 | -0.037 | 0.071 | 0.015 | -0.117 | 0.057 | 0.024 | 0.009 | 0.048 | 0.047 | 0.029 | -0.006 | 0.068 | 0.038 | -0.004 | 0.05 | -0.024 |
| TAF9 (UniProt Q16594) | -0.028 | 0.044 | 0.033 | -0.057 | 0.032 | 0.015 | 0.019 | 0.027 | 0.101 | -0.023 | -0.028 | -0.092 | -0.001 | -0.031 | 0.063 | 0.002 | 0.238 (active) | -0.006 | 0.056 | -0.001 |
